Test in all cases: PBM binding z-score (relative to random genomic background probes); higher = stronger binding; sequences stand for … in GC…GCGATTGACAGCGTAGAATGAAGG
For experiment [1], the system named is PPARg:RXRa DBDmut IVT, anti-RXR (DBD mutation: RXRa K156A/R161A, NR concentration 270 nM, RXRa partner concentration 90 nM). In outline: (§1)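 Ligand-free nuclear receptor dimers were bound for 1 h to custom Agilent 4×180K protein-binding microarrays. Detection used antibodies against each partner (one per run). Binding z-scores rest on regression-normalized fluorescence, with random background probes as the reference.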

Experiment [2] relates to PPARg:RXRa IVT, anti-PPARg (NR concentration 270 nM, RXRa partner concentration 90 nM). In outline:
as §1

Experiment [3] has as its system PPARg DBDmut:RXRa IVT, anti-PPARg (DBD mutation: PPARg1 K132A/R137A, NR concentration 270 nM, RXRa partner concentration 90 nM). The essentials: as §1
Experiment [4] deals with PPARg DBDmut IVT, anti-PPARg (DBD mutation: PPARg1 K132A/R137A, NR concentration 270 nM). The essentials:
as §1

The test system of experiment [5] is PPARg homodimer (NR concentration 180 nM). In outline:
as §1

Experiment [6] deals with PXR:RXRa (NR concentration 270 nM, RXRa partner concentration 90 nM). In outline: as §1
The test system of experiment [7] is PXR homodimer (NR concentration 270 nM). In outline: as §1
Experiment [8] concerns RARa:RXR (NR concentration 270 nM, RXRa partner concentration 90 nM). In outline:
as §1

For experiment [9], the system named is RARa homodimer (NR concentration 270 nM). In outline: as §1
In experiment [10] the test system is RARb:RXRa (NR concentration 270 nM, RXRa partner concentration 90 nM). The essentials:
as §1

For experiment [11], the system named is RARb homodimer (NR concentration 270 nM). In outline: as §1
The test system of experiment [12] is RARg:RXRa (NR concentration 270 nM, RXRa partner concentration 90 nM). In outline: as §1
In experiment [13] the test system is RARg homodimer (NR concentration 270 nM). In outline:
as §1

For experiment [14], the system named is RXRa DBDmut IVT, anti-RXR (DBD mutation: RXRa K156A/R161A, NR concentration 90 nM). The essentials:
as §1

Experiment [15] relates to RXRa homodimer (NR concentration 180 nM). The essentials:
as §1

Experiment [16] relates to THRa:RXRa (NR concentration 90 nM, RXRa partner concentration 90 nM). In outline: as §1
The test system of experiment [17] is THRa homodimer (NR concentration 90 nM). The essentials: as §1
Experiment [18] concerns VDR homodimer (NR concentration 270 nM). The essentials: as §1

The text below walks through data of the supplement of paper PMC6555819.

As to ACAGACAGGTGATGAAGGCAACTCAGGCTATCAT, the PBM binding z-score was -0.272 in experiment [1]; -0.316 in [2]; 0.175 in experiment [3]; -1.07 in [4]; -0.119 in experiment [5]; -0.469 in [6]. Moreover, the PBM binding z-score is -0.142 in [7]; 0.0224 in [8]; 0.0844 in experiment [9]; 0.0179 in experiment [10]; -0.412 in [11]; 0.106 in experiment [12]. Further, the PBM binding z-score is 0.345 in experiment [13]; -0.405 in [14]; 0.152 in experiment [15]; 0.815 in experiment [16]; -0.588 in experiment [17]; -0.37 in experiment [18].

As for TCATATAGGTAAATCCTAGGTGAAAGTCCGATCT, the PBM binding z-score was 3.48 in [1]; 2.8 in experiment [2]; 0.825 in experiment [3]; 0.675 in [4]; -0.358 in [5]; 0.68 in experiment [6]. Moreover, the PBM binding z-score in experiment [7] amounted to 0.175; in experiment [8], 1.11; in experiment [9], 0.51; in experiment [10], 0.592; in experiment [11], 0.18; in [12], 0.491. Further, the PBM binding z-score was 0.396 in experiment [13]; 1.37 in [14]; 0.983 in experiment [15]; 1.96 in experiment [16]; 0.368 in experiment [17]; -0.253 in [18].

For the sequence TCTCGGAGGACACGAAAGGCCAGAGCTCGACATC, the PBM binding z-score in experiment [1] is 1.19; in [2], -0.0515; in experiment [3] it was -0.613; in experiment [4], -0.159; in experiment [5], -0.541; in experiment [6], -0.141. For the same sequence, the PBM binding z-score in [7] was -0.472; in experiment [8], 0.327; in [9], -0.569; in [10] it was 1.82; in [11], 1.53; in [12] it was 0.946. For the same sequence, the PBM binding z-score in experiment [13] was 1.9; in experiment [14], 0.804; in experiment [15], 0.296; in experiment [16], 1.54; in [17] it was 0.338; in experiment [18], -0.482.

In the case of ACAGACGGGTGAGTGAAGGTAACTCAGCTGGACG, the PBM binding z-score is -0.0722 in [1]; 0.467 in experiment [2]; 2.8e-05 in [3]; -1.31 in experiment [4]; 0.113 in experiment [5]; -0.343 in [6]. Moreover, the PBM binding z-score in experiment [7] was -0.231; in experiment [8], 0.0341; in experiment [9] it was -0.176; in experiment [10], 0.0932; in [11], 0.0268; in experiment [12], -0.0676. In addition, the PBM binding z-score in [13] was 0.0149; in [14], -0.71; in experiment [15], 0.204; in experiment [16], 1.45; in experiment [17], -0.184; in experiment [18], -0.714.

As to ACAGACAGGTGATGAAGGTAACTCAGGCTATCAT, the PBM binding z-score is 0.422 in experiment [1]; 0.692 in [2]; 0.619 in [3]; 0.238 in experiment [4]; 0.146 in [5]; -0.153 in [6]. Besides, the PBM binding z-score worked out at 0.282 in experiment [7]; 0.117 in [8]; 0.425 in experiment [9]; 0.236 in experiment [10]; 0.446 in experiment [11]; 0.303 in experiment [12]. The PBM binding z-score was 0.521 in experiment [13]; -0.295 in experiment [14]; 0.205 in experiment [15]; 0.774 in [16]; 0.267 in [17]; -0.205 in experiment [18].

As for CCTACTGGACCAAAAAGGTCATTGATGCCGATAA, the PBM binding z-score is 1.82 in experiment [1]; 2.46 in [2]; -0.0112 in [3]; -0.226 in experiment [4]; 4.04 in experiment [5]; 4.77 in experiment [6]. Besides, the PBM binding z-score in experiment [7] was 2.35; in experiment [8], 5.09; in experiment [9] it was 3.15; in experiment [10], 3.96; in experiment [11], 4.26; in experiment [12], 4.54. Also, the PBM binding z-score in [13] came to 4.04; in [14], 1.08; in [15] it was 5.04; in [16], 3.33; in [17], 1.43; in experiment [18], 3.2.

Turning to CCTACTGGGCCAAAAAGGTCATTGACGCCGATAA, the PBM binding z-score in [1] is 3.85; in experiment [2] it was 3.99; in experiment [3] it was -0.855; in [4], -0.422; in experiment [5] it was 2.91; in experiment [6] it was 4.65. The PBM binding z-score in experiment [7] was found to be 2.1; in experiment [8] it was 5.01; in experiment [9], 1.28; in experiment [10], 3.72; in [11], 4.4; in [12] it was 4.59. Also, the PBM binding z-score was 4.36 in experiment [13]; 0.774 in [14]; 4.9 in experiment [15]; 3.02 in experiment [16]; 0.658 in experiment [17]; 2.4 in experiment [18].
